Assay [1] can be described thus: qHTS assay to identify small molecule antagonists of the TGF-beta/Smad signaling pathway - cell viability counter screen (AID 1346824). Further: nearly all actives have a fitted effect of over 50% in size. Summed up: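 SBE-bla HEK 293T cells were plated overnight at 37 C, then given compounds in DMSO plus TGF-beta1 (added as 0.25 ng/mL solution) for 5 hr. After the bla read, CellTiter-Glo was added to the same wells and luminescence read after 30 min at room temperature.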

A short description of assay [2]: qHTS assay to identify small molecule agonists of the TGF-beta/Smad signaling pathway - cell viability counter screen (AID 1346829). Further: top concentration of the series differs between compounds; nearly all actives have a fitted effect of over 45% in size. The essentials:
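SBE-bla HEK 293T cells plated overnight, compound exposure 5 hr at 37 C. Viability read in the same wells by CellTiter-Glo luminescence after 30 min at room temperature, following the beta-lactamase read.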

In assay [3] the target is Thyrotropin-releasing hormone receptor (Homo sapiens) (UniProt P34981). Nature of the assay: qHTS assay to identify small molecule antagonists of the thyrotropin-releasing hormone receptor (TRHR) signaling pathway (AID 1346877; active means well fitted inhibition curve with a large enough effect in the repeat runs, not every such curve was filed as active; further: series mostly up to about 51 µM). The essentials: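 Kinetic fluorescence (3 min, 1 s resolution) following stimulation with TRH at 1 nM final; HEK293 cells bearing human TRHR; 5 min compound preincubation at RT; concentration-response over 15 points, triplicates.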
In general terms: In qHTS, concentration-response curves come from the screen itself.

Assay [4] shares this target. Description: qHTS assay to identify small molecule agonists of the thyrotropin-releasing hormone receptor (TRHR) signaling pathway (AID 1346891; calls by dose curve;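 further: HEK293 cells expressing TRHR with calcium dye readout; series mostly up to about 58 µM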). Summed up: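 Overnight-plated (18 h, 37 °C, 5% CO2) TRHR-Hek293 cells; 2 h calcium dye at 37 °C; compound in DMSO; 3-min kinetic fluorescence read.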
Assay [5] can be described thus: Human pregnane X receptor (PXR) small molecule agonists, qHTS cell viability counter screen (AID 1346977). Further: nearly all actives have a fitted effect of over 50% in size. Further: potency means the concentration at half of the fitted maximal effect. Summed up: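 After a 5hr pre-incubation, PXR-Luc HepG2 cells received compounds plus positive control in DMSO and were kept 24hr at 37C. Cell viability was quantified by fluorescence from CellTiter-Fluor added for the final hour.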
The nature of assay [6]: Caspase-3/7 induction in HepG2 cells by small molecules, qHTS assay (AID 1346978). Further: nearly all actives have a fitted effect of over 15% in size. Further: potency means the concentration at half of the fitted maximal effect. The essentials: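 Wild-type HepG2 cells (2,000/well) were settled 5 h at 37 C, 5% CO2, then exposed to compounds in DMSO for 17 h. Caspase-3/7 activity was read by luminescence 30 min after adding Caspase-Glo 3/7 reagent at room temperature.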
Assay [7] is described as follows: Caspase-3/7 induction in CHO-K1 cells by small molecules, qHTS cell viability counter screen (AID 1346979). Further: nearly all actives have a fitted effect of over 35% in size. Further: potency means the concentration at half of the fitted maximal effect. The essentials:
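Multiplexed with Caspase-Glo 3/7 in CHO-K1 cells, this counter screen added CellTiter-Fluor after 16hr of compound exposure and recorded fluorescence 1hr later.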

Assay [8] in a line: Caspase-3/7 induction in CHO-K1 cells by small molecules, qHTS assay (AID 1346980). Further: nearly all actives have a fitted effect of over 15% in size. The essentials: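 Wild-type cells were seeded at 1,500 per well and settled 5 hr at 37 C, 5% CO2, then exposed to DMSO-dissolved compounds for 17 hr. Caspase-Glo 3/7 reagent was added, and luminescence was read after 30min at room temperature.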
A short description of assay [9]: Caspase-3/7 induction in HepG2 cells by small molecules, qHTS cell viability counter screen (AID 1346981). Further: nearly all actives have a fitted effect of over 30% in size. Further: potency means the concentration at half of the fitted maximal effect. On activity change, negative = cytotoxicity: series mostly up to about 92 µM. The essentials: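 In this quantitative HTS counter screen, compounds delivered in DMSO were left on unmodified HepG2 cells for 16 hr at 37 C. Viability was then determined fluorometrically with CellTiter-Fluor, in parallel with caspase-3/7 induction in the same wells.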

Assay [10] deals with Nuclear receptor subfamily 1 group I member 2 (Homo sapiens) (UniProt O75469). Description: Human pregnane X receptor (PXR) small molecule agonists, qHTS assay (AID 1346982). Further: nearly all actives have a fitted effect of over 35% in size. Further: potency means the concentration at half of the fitted maximal effect. Summed up: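 Reporter HepG2 cells expressing PXR-Luc are cultured in charcoal-stripped FBS (5%), treated with compounds for 24 hr at 37 C, and assayed by ONE-Glo luminescence after 30 min at room temperature.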

Assay [11] can be described thus: qHTS assay to identify small molecule agonists of the estrogen receptor alpha (ER-alpha) signaling pathway in the presence of an antagonist - cell viability counter screen (AID 1259386).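 Further: series mostly up to about 92 µM; cells exposed to compounds for 22 h at 37 °C before the viability read; nearly all actives have a fitted effect of over 30% in size.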 Summed up:
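In this counter screen, compound effects on VM7Luc4E2 viability were tested in the presence of the antagonist ICI-182,780 at 10.0nM final. Compounds were dosed at 15 concentrations, exposure lasted 22hr, and the CellTiter-Fluor signal was read.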

Assay [12] can be described thus: qHTS assay to identify small molecule antagonists of the progesterone receptor (PR) signaling pathway - cell viability counter screen (AID 1346798). Further: nearly all actives have a fitted effect of over 50% in size. Further: potency means the concentration at half of the fitted maximal effect. On activity change, negative = cytotoxicity: series mostly up to about 92 µM. Summed up:
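Measures cytotoxicity in parallel with the PR antagonist reporter read: HEK293T PR-UAS-bla cells get compound and R5020 for 16 hr, and remaining viable cells are quantified by CellTiter-Glo luminescence.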

A short description of assay [13]: qHTS assay to identify small molecule agonists of the TGF-beta/Smad signaling pathway (AID 1346859; active means well fitted activation curve with a large enough effect in the signal ratio in the repeat runs, not every such curve was filed as active; the % refers to the signal ratio; further: series mostly up to about 77 µM). Summed up: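 Beta-lactamase reporter activity downstream of Smad binding elements was measured in stably transfected HEK 293T cells; compounds were incubated for 5 hr, substrate for 2 hr at room temperature.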
Assay [14] addresses Progesterone receptor (Homo sapiens) (UniProt P06401). Nature of the assay: qHTS assay to identify small molecule agonists of the progesterone receptor (PR) signaling pathway (AID 1346784; calls by dose curve; further: nearly all actives have a fitted effect of over 30% in size). The essentials:
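Seed PR-UAS-bla HEK 293T cells (2% charcoal-stripped FBS), incubate 6 hr at 37C; add compounds in DMSO, 16 hr at 37C; add LiveBLAzer B/G substrate, 2 hr RT; read fluorescence intensity.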

Assay [15] is described as follows: qHTS assay to identify small molecule agonists of the progesterone receptor (PR) signaling pathway - cell viability counter screen (AID 1346799; calls by dose curve; further: nearly all actives have a fitted effect of over 45% in size; further: potency means the concentration at half of the fitted maximal effect). Summed up: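 Using the same plates as the PR reporter screen, HEK293T PR-UAS-bla cells received compounds for 16 hr at 37C and were then lysed with CellTiter-Glo; luminescence was read 30 min later at room temperature.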

Assay [16] addresses Progesterone receptor (Homo sapiens) (UniProt P06401). Nature of the assay: qHTS assay to identify small molecule antagonists of the progesterone receptor (PR) signaling pathway (AID 1346795; active means well fitted inhibition curve with a large enough effect in the signal ratio in the repeat runs, not every such curve was filed as active; the % refers to the signal ratio). The essentials:
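Screening used a GripTite HEK293T line with PR-responsive UAS-beta-lactamase. Cells were challenged with compound in the presence of 1 nM R5020 final for 16 hr at 37C; B/G FRET substrate, 2 hr room temperature, fluorescence.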

Assay [17] deals with Nuclear receptor subfamily 1 group I member 2 (Rattus norvegicus) (UniProt Q9R1A7). Description: Rat pregnane X receptor (rPXR) activation by small molecules, qHTS assay (AID 1346983). Further: nearly all actives have a fitted effect of over 20% in size. Conditions: rPXR luciferase reporter cells, One-Glo luminescence, 24 h; max activation: active compounds read high. The essentials:
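Cell-based rPXR luciferase reporter assay, 2,000 cells per well, rested 5hr at 37 C before compound addition in DMSO, then 24 hr at 37 C. One-Glo reagent was added and luminescence read after 30 min at room temperature.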

In assay [18] the target is Nuclear receptor subfamily 1 group I member 2 (Homo sapiens) (UniProt O75469). Description: CYP3A4 induction through human pregnane X receptor (PXR) by small molecules, qHTS assay (AID 1346984). Further: nearly all actives have a fitted effect of over 40% in size. The essentials:
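Induction measured in HepG2-based DPX-2 cells co-expressing human PXR and a CYP3A4 promoter-driven luciferase. After a 24-hour compound exposure, cells received CYP3A4 luciferin substrate at 3uM final for 3 hours, and light output was then recorded.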

The target is the same in assay [19]. Description: Human pregnane X receptor (PXR) activation by small molecules, qHTS assay (AID 1346985). Further: nearly all actives have a fitted effect of over 40% in size. The essentials:
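DPX-2 cells (HepG2 co-transfected with a PXR response element and a CYP3A4-promoter luciferase construct) were seeded at 2,000 per well, rested 5 hr at 37C, then exposed to DMSO-dissolved compounds for 24 hr. Activation was read as luciferase luminescence.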

This note sets out measurements from PubChem BioAssay (Tox21).

Values without a mark were called inactive. Results filed as inconclusive are left out. Calls of active or inactive are those of the source. Unless noted, the call rests on the fitted dose curve; in most records, active means well fitted curve in the direction sought with a large enough effect in the repeat runs; inconclusive means weak or mixed curves; inactive means no such curve, though single readings can be large; an effect the other way counts as inactive or inconclusive.
On the % scale 0 is the no-effect control and ±100 the full control effect.

Thyrotropin-releasing hormone receptor (Homo sapiens), sequence (P34981 whole entry, looked up): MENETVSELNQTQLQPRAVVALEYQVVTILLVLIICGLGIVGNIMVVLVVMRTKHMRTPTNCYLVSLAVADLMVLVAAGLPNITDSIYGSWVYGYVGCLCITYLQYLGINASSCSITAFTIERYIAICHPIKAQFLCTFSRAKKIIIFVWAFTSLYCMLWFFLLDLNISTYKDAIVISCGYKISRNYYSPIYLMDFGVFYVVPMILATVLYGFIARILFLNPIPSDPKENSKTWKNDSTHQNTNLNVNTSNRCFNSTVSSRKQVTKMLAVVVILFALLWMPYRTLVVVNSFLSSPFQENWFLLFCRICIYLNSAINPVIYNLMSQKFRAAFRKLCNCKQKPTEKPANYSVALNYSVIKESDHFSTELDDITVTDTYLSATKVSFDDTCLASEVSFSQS
Nuclear receptor subfamily 1 group I member 2 (Homo sapiens), sequence (O75469 whole entry, looked up): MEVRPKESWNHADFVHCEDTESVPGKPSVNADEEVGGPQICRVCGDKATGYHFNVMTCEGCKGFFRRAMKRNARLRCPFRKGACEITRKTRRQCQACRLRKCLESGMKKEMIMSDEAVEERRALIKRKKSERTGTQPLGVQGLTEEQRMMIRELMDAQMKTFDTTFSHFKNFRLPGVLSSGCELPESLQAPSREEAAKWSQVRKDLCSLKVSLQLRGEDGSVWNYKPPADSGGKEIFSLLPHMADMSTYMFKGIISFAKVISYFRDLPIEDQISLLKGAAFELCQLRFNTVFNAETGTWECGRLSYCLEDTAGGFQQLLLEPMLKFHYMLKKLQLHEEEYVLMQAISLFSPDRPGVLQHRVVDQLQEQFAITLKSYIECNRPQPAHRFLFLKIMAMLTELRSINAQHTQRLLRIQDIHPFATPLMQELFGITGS
Progesterone receptor (Homo sapiens), sequence (P06401 whole entry, looked up): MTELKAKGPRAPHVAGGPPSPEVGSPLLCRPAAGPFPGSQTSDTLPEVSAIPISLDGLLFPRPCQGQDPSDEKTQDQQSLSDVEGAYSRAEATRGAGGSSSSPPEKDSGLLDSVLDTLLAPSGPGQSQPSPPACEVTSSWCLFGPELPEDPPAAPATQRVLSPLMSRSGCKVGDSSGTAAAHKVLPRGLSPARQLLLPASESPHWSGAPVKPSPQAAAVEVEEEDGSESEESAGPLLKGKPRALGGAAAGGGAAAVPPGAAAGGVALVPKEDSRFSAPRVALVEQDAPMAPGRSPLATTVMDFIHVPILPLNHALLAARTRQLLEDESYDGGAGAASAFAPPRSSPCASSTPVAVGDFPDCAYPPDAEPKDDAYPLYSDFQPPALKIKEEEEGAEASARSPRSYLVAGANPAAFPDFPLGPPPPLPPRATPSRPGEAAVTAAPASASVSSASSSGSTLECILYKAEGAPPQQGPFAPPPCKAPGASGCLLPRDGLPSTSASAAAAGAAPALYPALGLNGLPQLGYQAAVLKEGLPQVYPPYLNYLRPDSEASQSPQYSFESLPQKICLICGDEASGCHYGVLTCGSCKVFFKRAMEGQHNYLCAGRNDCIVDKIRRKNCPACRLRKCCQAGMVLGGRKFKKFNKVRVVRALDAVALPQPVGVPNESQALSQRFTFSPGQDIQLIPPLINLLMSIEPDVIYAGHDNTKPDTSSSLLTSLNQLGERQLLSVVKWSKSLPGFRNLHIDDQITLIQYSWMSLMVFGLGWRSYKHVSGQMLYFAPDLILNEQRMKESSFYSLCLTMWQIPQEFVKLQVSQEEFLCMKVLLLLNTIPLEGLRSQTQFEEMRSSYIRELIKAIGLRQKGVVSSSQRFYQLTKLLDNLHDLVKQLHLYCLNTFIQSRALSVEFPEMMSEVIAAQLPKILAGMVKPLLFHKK
Nuclear receptor subfamily 1 group I member 2 (Rattus norvegicus), sequence (Q9R1A7 whole entry, looked up): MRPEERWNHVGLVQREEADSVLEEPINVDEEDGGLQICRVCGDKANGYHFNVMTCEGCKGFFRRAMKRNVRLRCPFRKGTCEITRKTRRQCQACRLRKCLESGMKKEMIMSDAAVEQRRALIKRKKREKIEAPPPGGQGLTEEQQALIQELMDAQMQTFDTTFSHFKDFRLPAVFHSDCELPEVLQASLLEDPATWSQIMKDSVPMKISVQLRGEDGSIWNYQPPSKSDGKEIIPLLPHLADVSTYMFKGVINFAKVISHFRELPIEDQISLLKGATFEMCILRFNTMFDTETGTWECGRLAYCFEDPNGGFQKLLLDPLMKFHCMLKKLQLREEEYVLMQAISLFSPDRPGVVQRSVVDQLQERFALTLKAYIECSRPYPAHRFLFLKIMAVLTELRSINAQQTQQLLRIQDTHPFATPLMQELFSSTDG

As for `c1cc(N(CC2CO2)CC2CO2)ccc1Cc1ccc(N(CC2CO2)CC2CO2)cc1` (centres undefined), the Potency entry in assay [1], in assay [2], in assay [4], in assay [6] and in [8] was “inactive” each time. In addition, in assay [3], the result was inactive. Besides, the Potency in [5] was 54.5 µM (active); in assay [7], 54.5 µM (active); in assay [9] it was 61.1 µM (active); in assay [10] it was 27.3 µM (active).

Consider `C=CC(=O)OCC1CC2CC1C1CCC(COC(=O)C=C)C21` (centres undefined), for which the Potency entry in assay [11], in assay [12], in assay [1], in assay [13], in assay [4] and in assay [6] was “inactive” throughout. Besides, the Potency result in assay [9] was “inactive”. Besides, the compound was called inactive in assay [3]. Also, the Potency in assay [7] was 48.6 µM (active); in [10], 34.4 µM (active).

Consider `C[C@@H](O[C@H]1OCCN(Cc2n[nH]c(=O)[nH]2)[C@H]1c1ccc(F)cc1)c1cc(C(F)(F)F)cc(C(F)(F)F)c1`, for which the Potency result in [11], in [1], in assay [2], in assay [13], in assay [4] and in assay [8] was “inactive” in each case. Moreover, the result in assay [3] was inactive. For the same compound, the Potency in [6] is 33.5 µM (active); in assay [7] it was 29.8 µM (active); in assay [9], 29.8 µM (active).

As to `CC(CC1c2ccccc2CCc2ccccc21)CN(C)C` (centres undefined), the Potency entry in assay [11], in assay [14], in assay [15], in assay [1], in assay [2] and in [13] was “inactive” in each case. Besides, the Potency result in [6] and in assay [8] was “inactive” each time. Besides, in assay [12], the Potency was 23.7 µM (active).

For `O=C1c2ccccc2C(=O)C1(O)O`, the Potency result in assay [14], in [16], in [12], in assay [15] and in [4] was “inactive” in each case. In addition, the call in [3] was inactive. Further, the Potency in assay [7] is 54.8 µM (active); in assay [10], 61.4 µM (active).

In the case of `CC1(C)[C@H](C(=O)O)N2C(=O)C[C@H]2S1(=O)=O`, the Potency entry in [11], in assay [12], in assay [15], in [1], in [2] and in [13] was “inactive” in each case. The Potency entry in assay [4], in assay [6], in assay [7], in [8] and in assay [9] was “inactive” each time. In assay [3], the compound was called inactive.

With `C/C=C/C=C/C=O`, the Potency entry in [11], in assay [14], in assay [12], in assay [2], in [13] and in assay [4] was “inactive” each time. The Potency entry in [5], in assay [6], in [7], in assay [8], in assay [9] and in assay [10] was “inactive” throughout. Further, the call in assay [3] was inactive.

For `O=Cc1c2ccccc2c(Cl)c2ccccc12`, the Potency result in [11], in assay [14], in assay [12], in assay [15], in assay [1] and in assay [13] was “inactive” throughout. For the same compound, the Potency result in assay [5], in [6], in [8], in assay [9] and in [10] was “inactive” each time. Further, the Potency in assay [7] was 23.7 µM (active).

`Brc1cc2ccccc2c2ccccc12`: the Potency entry in assay [11], in [14], in [12], in assay [1], in assay [2] and in assay [13] was “inactive” each time. The Potency result in [4], in assay [5], in assay [6], in [7] and in assay [9] was “inactive” each time. The compound was classed as inactive in assay [3].

`O=C1c2ccccc2C(=O)N1CCc1noc(-c2ccc(CN3CCCCCC3)s2)n1`: the Potency result in assay [14], in assay [12], in [15], in assay [1], in [2] and in [4] was “inactive” throughout. Also, the Potency entry in assay [6] and in [8] was “inactive” throughout. Moreover, in assay [3], the outcome was inactive. In assay [10], the Potency is 14.1 µM (active).

For the compound `CCOC(=O)[C@H](CCc1ccccc1)N[C@@H](C)C(=O)N(CC(=O)O)C1Cc2ccccc2C1`, the Potency entry in assay [11], in [14], in assay [1], in assay [2], in assay [13] and in [4] was “inactive” throughout. The Potency entry in [6], in assay [7], in assay [8] and in assay [9] was “inactive” each time. Moreover, the Potency in assay [12] was 6.68 µM (active); in assay [10], 11.9 µM (active). The result in assay [3] was inactive.

For `Cc1cc(=O)c2c(O)c3c(O)cc(=O)c4c3c3c(cc(O)c1c23)C(C)(C)C=4O`, the activity change, negative = cytotoxicity in assay [11] is -17.3% [at 19 µM]. Further, the activation in assay [14] is -2.51% [at 19 µM]; in assay [4], 12.7% [at 11.8 µM]. Besides, in assay [3], the activity, negative = inhibition was 1.99% [at 10.5 µM]. The Potency is 0.73 µM (active) in assay [5] and 2.59 µM (active) in [7]. The caspase activation in [6] is -2.97% [at 19 µM]. Moreover, the caspase-3/7 activation in assay [8] was -1.78% [at 19 µM].

On to `CCCCCCCCCCCCCCN(CCO)CCO`, for which the Potency result in [11], in assay [13], in [4] and in assay [8] was “inactive” in each case. For the same compound, the Potency in [15] was 34.4 µM (active); in [5] it was 61.1 µM (active); in assay [6], 30.6 µM (active); in [7], 27.3 µM (active); in [9], 68.6 µM (active); in assay [10], 12.2 µM (active). Besides, in assay [3], the outcome was inactive.

Turning to `CCN(CC)CCNC(=O)COc1ccc(OC)cc1`, the Potency entry in assay [11], in assay [12], in assay [15], in assay [1], in [2] and in assay [13] was “inactive” each time. The Potency result in assay [4], in assay [5], in [6], in assay [7], in assay [9] and in assay [10] was “inactive” in each case. Besides, the Potency entry in assay [18] and in assay [19] was “inactive” in each case. Besides, the call in assay [3] was inactive. For the same compound, in assay [17], the max activation was 6.52%.
